Only some compounds are listed: those with a hit (about 13% of all), similar ones and a draw of the others.
CHOP inhibitor = CHOP inhibition in unfolded protein response; inhibition, % at 10 µM; AID 2732; CHO-K1 CHOP-promoter luciferase, tunicamycin-induced, 15-18 h; hit rate 3.8% among 220,000;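 active = compounds that reduced the stress-induced luciferase reporter signal by more than about 70% of percent inhibition, limit read from the data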;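 note: 0% = tunicamycin plus vehicle and 100% = wells without tunicamycin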
RAM inhibit = yeast RAM network inhibition | inhibition, % at 50 µM | S. cerevisiae dse1pr::URA3 reporter, 5-FOA growth OD615, 2 d; analog-sensitive cbk1-as2 kinase mutant strain | hit rate 1.8% among 190,000 | AID 868;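 active = inhibition above a set limit, 3 SD over mean compound inhibition, cut at about 8.4% in these data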;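 note: 0% = DMSO-only wells with no growth and 100% = 10 µM 1-NA-PP1 full growth; inhibition rescues growth on 5-FOA so higher OD means more RAM inhibition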
WT yeast gro inh = growth inhibition of WT yeast, mitochondrial fusion screen. inhibition, % at 10 µM. AID 1362. hit rate 2.1% among 190,000. mitochondrial fusion phenotypic screen, WT strain; in the data active = inhibition above about 58%; tested in S. cerevisiae
L major viab = Leishmania major promastigote growth inhibition; hit rate 9% among 200,000; inhibition, % at 10 µM; Leishmania major promastigotes, resazurin fluorescence viability; in the data active = inhibition above about 50%;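 note: promastigotes grown with compound for 44 hours at 28 °C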
* marks the source's active call; other numbers are inactive results; x = no result shown.

SMILES	CHOP inhibitor	RAM inhibit	WT yeast gro inh	L major viab
Cc1nc2ccccc2c(=O)n1/N=C/c1cccs1	-6.2	-0.2	-4.9	2.9
Fc1cccc(CCN2C(=S)NC[C@@H]2Cc2ccccc2)c1	25.1	2.6	66.0*	4.7
COc1ccc(-n2cccc2/C=C/[N+](=O)[O-])cc1	-28.6	1.3	70.5*	99.9*
CCCN(CCO)Cc1cccc(Oc2ccccc2)c1	22.6	0.8	-2.4	97.2*
CC(C)(C)NC(=O)CSc1nc(-c2ccc(F)cc2)cs1	-9.8	2.2	-14.6	9.4
COCCOc1cc(-n2cccc2)c(Cl)cc1Cl	6.5	4.6	-8.5	9.8
Cc1nc(SCC(=O)c2ccccc2)c(C#N)c(-c2ccco2)c1C(=O)NCc1ccco1	-13.9	3.8	4.8	17.0
CCN1C(=O)C(CC(=O)Nc2ccc(OC)cc2)N(CCc2ccccc2)C1=S (stereo unspecified)	7.8	2.5	-0.6	16.5
Cc1c(Cl)cccc1NC(=O)CSc1nnc(C)n1-c1ccccc1	21.6	-1.6	x	-11.3
CS(=O)(=O)c1ccc(SCC(=O)NC2CCS(=O)(=O)C2)c([N+](=O)[O-])c1 (stereo unspecified)	6.1	2.9	-2.7	-0.7
O=C(c1cc2nc(-c3ccco3)cc(C(F)(F)F)n2n1)N1CCCc2ccccc21	70.8*	1.4	9.5	-5.5
Nc1nc(Br)c2c(F)cccc2c1-c1ccc(F)cc1	74.3*	2.5	22.8	-3.4
C=CCn1c(SCC(=O)N2CCc3ccccc3C2)nnc1-c1ccncc1	3.0	1.2	-11.6	1.3
CN(CCCNC(=O)CSc1cc(=O)n(C)c2ccc(Cl)cc12)Cc1ccccc1	29.1	0.1	-0.6	57.8*
O=C(CCCCCNc1nc(=S)[nH]c2ccccc12)N1CCN(c2ccccn2)CC1	41.8	1.9	3.5	56.6*
O=C(Nc1nc2ccccc2s1)c1ccc(OCC2CCCO2)cc1 (stereo unspecified)	25.8	3.3	14.6	4.7
Cc1nn2c(COc3ccc(NC(=O)c4ccccc4Cl)cc3)nnc2c2ccccc12	-11.0	4.2	8.6	3.0
COc1ccc(-c2oc(/N=C/N3CCOCC3)c(C#N)c2-c2ccc(OC)cc2)cc1	8.8	9.1*	16.2	38.3
O=C(Nc1cccc(C(F)(F)F)c1)c1cc2c(=O)c3ccccc3oc2nc1C(F)(F)F	-12.5	5.4	-3.9	62.5*
CCC(C)NCCOc1cc(C)cc(C)c1C (stereo unspecified)	7.9	1.2	7.9	21.6
COC(=O)c1cn(C(=O)c2ccc(C)cc2C)c2ccccc12	-8.6	2.7	60.5*	15.0
Cc1ccc(NC(=O)CSc2ncccn2)cc1F	-10.0	2.9	0.1	-0.2
CCC(C)(C(=O)NC1CCCCC1)N(C(=O)CC1NC(=O)NC1=O)c1c(C)n(C)n(-c2ccccc2)c1=O (stereo unspecified)	-11.8	1.1	0.8	-7.8
CC(=O)Nc1ccc(C(=O)OCC(=O)Nc2ccccc2Sc2ccccc2)cc1	51.3	2.6	83.0*	6.0
CCC1(c2ccccc2)NC(=S)N(c2ccc(C)c(C)c2)N1 (stereo unspecified)	25.8	5.0	68.6*	12.2
SMILES	CHOP inhibitor	RAM inhibit	WT yeast gro inh	L major viab
C/C(CC(=O)Nc1ccc(C)c(Cl)c1)=N\NC(=O)Cc1cccs1	25.9	x	x	x
C[C@H](NC(=O)c1nc[nH]c1C(=O)N[C@@H](Cc1ccccc1)C(=O)OCc1ccccc1)c1ccccc1	-22.8	8.6*	0.7	4.5
O=C(CN1CCN(C/C=C/c2ccccc2)CC1)Nc1ccccc1C(=O)NC1CC1	-3.1	x	x	x
CCNC(=S)N1CCN(C(c2ccccc2)c2ccccc2)CC1	-74.2	2.2	51.0	0.4
CCOC(=O)N1CCN(CC(O)COCc2ccc(OC)c(OC)c2)CC1 (stereo unspecified)	33.9	0.8	-10.4	3.2
COc1ccc(-n2ncc3c(N4CCN(c5cccc(C)c5C)CC4)ncnc32)cc1	x	x	5.1	x
OCC1(CCc2ccccc2)CCN(Cc2ccccc2Cl)CC1	3.5	0.8	17.4	57.2*
CCN(CC)C(=O)c1sc2nc(-c3cccs3)cc(-c3ccc(Cl)cc3)c2c1N	-9.1	9.2*	13.3	32.6
CCCCCCCCCCC(=O)NNC(=O)c1c(O)c2ccccc2n(CC)c1=O	20.8	8.8*	-9.0	6.7
COC(C[C@@H]1O[C@@H]1[C@H](O)COCc1ccccc1)OC	13.6	x	x	x
CCOC(=O)c1ccc(NC(=O)Nc2ccc(F)cc2)cc1	46.6	1.0	14.3	96.0*
O=C1/C(=C/c2ccccc2)SC(=S)N1C1CCS(=O)(=O)C1 (stereo unspecified)	9.1	x	x	x
O=C(Cc1ccccc1)Nc1cc(Cl)ccc1Sc1ccccc1	65.2	7.2	4.0	59.8*
O=C1c2cccc3cccc(c23)C(=O)N1/N=C/c1ccc(O)cc1O	70.2*	2.0	-6.4	16.8
Cc1cc(Cl)ccc1OC(C)C(=O)Nc1ccccc1N1CCOCC1 (stereo unspecified)	73.5*	9.5*	72.8*	26.4
Cc1ccc(Sc2ncccc2NC(=O)c2ccccc2Cl)cc1	-6.2	x	x	x
Cc1ccc(C)c(SCC(=O)Nc2nnc(-c3ccccc3)o2)c1	17.2	5.3	72.8*	-4.5
Cc1cc(NC(=O)CSc2ccc(-c3ccc4c(c3)OCO4)nn2)no1	0.0	2.1	8.3	3.8
CCO[C@@H]1OC(C(=O)NCc2ccccc2)=C[C@H](c2coc3ccccc3c2=O)[C@H]1CCCO	-49.7	-0.2	-3.2	3.9
CCN(CC)CCN(CC)Cc1ccccc1Br	4.5	1.2	2.0	95.7*
Cc1cccc(OCCCC(=O)NC(C)C)c1	-11.7	1.2	12.2	-1.8
NS(=O)(=O)c1ccc(CCNC(=O)CN2CCCCCC2)cc1	-14.7	1.1	-9.7	-8.0
COc1ccc(CNC(=O)c2cc(-c3ccc(OC)c(OC)c3)on2)cc1	50.4	-0.2	-3.4	11.3
CN(Cc1ccc(O)cc1)C1CCCCC1	3.6	1.8	12.5	93.3*
COCCn1c(C)cc(C(=O)CSc2nc3nc(C)cc(C)n3n2)c1C	6.2	-0.4	8.3	61.9*
SMILES	CHOP inhibitor	RAM inhibit	WT yeast gro inh	L major viab
COc1ccc(N(CC(=O)Nc2cccc(SC)c2)S(C)(=O)=O)cc1Cl	-2.5	2.1	-4.1	17.0
NS(=O)(=O)c1ccc(Oc2ccc(S(N)(=O)=O)cc2)cc1	-13.5	0.7	2.7	-3.6
CC(C)c1ccc(NC(=S)NC2CCCCCC2)cc1	50.7	2.7	46.5	22.6
CC(=O)Nc1ccc(/C=N/N2CCCCC2)cc1	-37.1	0.1	-3.8	1.0
COc1ccc(/C=N/NC(=O)c2ccoc2C)cc1COc1c(C)cccc1C	87.7*	0.9	87.7*	99.8*
COc1ccc(-c2csc3nc(C)nc(N4CCC(C)CC4)c23)cc1OC	-44.2	0.8	63.0*	89.5*
CC(/C=C/c1ccccc1)=N/NC(=O)c1cc([N+](=O)[O-])cc([N+](=O)[O-])c1	-1.0	4.1	-15.0	82.9*
COc1ccc(OC)c(C(=O)CSc2nccc(-c3ccc(Br)cc3)n2)c1	79.9*	1.1	12.0	-0.9

Screens: PubChem BioAssay, several laboratories
